Compounds with a hit are over-represented: about 9.3% of the library has one in this group of screens.
ELG1 repair inh: blocks ELG1-dependent DNA repair in HEK293T cells; actives 2.3% (n = 330,000); HEK293T ELG1-luciferase reporter, luminescence, 16 h; DNA damage induced by 5-fluorouridine; Potency, µM (series often up to 46.1 µM), without a hit: top-dose activity change, negative = inhibition, most hits filed as inhibitors; further: on the % scale 0 is the no-effect control and ±100 the full control effect; nearly all actives have a fitted effect of over 55% in size
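Luminescence from the luciferase reporter, measured 30 min after ONE-Glo reagent at room temperature, was the read-out. Beforehand, 2,000 cells per well were exposed for 16 hr at 37 °C to 5-fluorouridine together with compound or vehicle.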
FLuc modulator: firefly luciferase modulation, counter-screen for miR-21 project. P08659. purified FLuc, Km substrates, luminescence inhibition. Potency, µM (highest dose often 57.5 µM), inactives show at the top dose activity change, negative = inhibition, most hits filed as inhibitors. actives 6.9% (n = 360,000);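 further: plate controls were vehicle for no effect and reference inhibitor for full effect; nearly all actives have a fitted effect of over 55% in size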
Target sequence (P08659 whole entry, looked up): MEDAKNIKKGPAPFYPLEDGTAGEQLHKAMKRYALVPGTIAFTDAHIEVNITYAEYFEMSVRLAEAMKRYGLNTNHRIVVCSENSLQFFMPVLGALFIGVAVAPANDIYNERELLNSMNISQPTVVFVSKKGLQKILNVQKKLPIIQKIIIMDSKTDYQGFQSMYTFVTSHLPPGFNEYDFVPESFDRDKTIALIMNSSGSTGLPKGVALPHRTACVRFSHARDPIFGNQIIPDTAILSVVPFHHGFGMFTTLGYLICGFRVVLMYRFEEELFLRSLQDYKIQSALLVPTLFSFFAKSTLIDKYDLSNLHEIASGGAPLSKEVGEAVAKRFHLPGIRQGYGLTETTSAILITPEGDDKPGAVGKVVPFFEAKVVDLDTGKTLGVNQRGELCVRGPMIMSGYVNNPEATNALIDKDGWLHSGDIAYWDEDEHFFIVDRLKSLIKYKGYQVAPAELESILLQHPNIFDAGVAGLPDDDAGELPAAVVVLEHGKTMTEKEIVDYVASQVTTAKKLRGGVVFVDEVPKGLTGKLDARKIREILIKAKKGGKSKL
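Purified P. pyralis luciferase, 10 nM final, with Km-level 10 uM D-luciferin and 10 uM ATP in 50 mM Tris acetate pH 7.5, 10 mM Mg acetate, 0.01% Tween-20, 0.05% BSA; 6-point qHTS titration about 60 µM downward; luminescence read.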
NPC1 promoter act: activates the NPC1 promoter | Huh7 NPC1 promoter luciferase reporter, 24 h | Potency, µM (doses to about 9.22 µM), inactives show at the top dose activation, usual class: activators | actives 2.4% (n = 320,000) | AID 485313; further: % of control where 0% means no effect; nearly all actives have a fitted effect of over 60% in size
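Luminescence read-out of NPC1 promoter-driven luciferase in stably transfected Huh7 cells; compounds delivered in DMSO and left 24 h at 37C, 5% CO2, qHTS titration format.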
SMN2 splice up: SMN2 splice variant enhancement; HEK293 SMN2-luciferase splicing reporter, luminescence, 30-36 h; Potency, µM (series often up to 46.1 µM), without a hit: at the top dose activity change, positive = activation, actives largely listed as activators; actives 2.8% (n = 210,000); further: % of control where 0% means no effect; nearly all actives have a fitted effect of over 55% in size
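qHTS luciferase splicing reporter: luminescence rises when SMN2 exon 7 is included in transfected HEK293 cells. Compound exposure lasted 30-36 h at 37C, with 4.5 mM final sodium butyrate as control, followed by a ONE-Glo read.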
Rab9 promoter act: activates the Rab9 promoter. actives 2.8% (n = 320,000). Huh7 Rab9 promoter-luciferase reporter, luminescence, 24 h. Potency, µM (titrated, usually from 9.22 µM), for the others: at the top dose activation, negative = inhibition, actives largely listed as activators; further: % of control where 0% means no effect; nearly all actives have a fitted effect of over 60% in size
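Cell-based reporter: Huh7 stable for Rab9 promoter-driven luciferase, plated in reduced-serum medium with 10% FBS at 1500 cells/well, compound-treated 24 h at 37 °C, luminescence read after 10 min reagent.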
ELG1 genotox: genotoxicity induction in ELG1-luciferase HEK293T cells | HEK293T ELG1-luciferase reporter, luminescence, 16 h | Potency, µM (highest dose often 46 µM), for inactives: top-dose activity change, positive = activation, hits mostly activators | actives 1.3% (n = 330,000); further: % of control where 0% means no effect; nearly all actives have a fitted effect of over 60% in size
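DMSO vehicle served as control against compound-treated ELG1-luciferase HEK293T cells; exposure lasted 16 hr at 37 °C and 5% CO2, followed by ONE-Glo luminescence detection after 30 min.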
Numbers without * were called inactive; ? = inconclusive; / = no result given; [ ] = dose if it differs, or a comment. The call rests on the fitted dose curve; in most records, active means well fitted curve in the direction sought with a large enough effect; inconclusive means small, poorly fitted or top-dose-only effect, or another doubt; inactive means no such curve, though single readings can be large; an effect the other way counts as inactive or inconclusive. Potency means the concentration at half of the fitted maximal effect.

SMILES | ELG1 repair inh | FLuc modulator | NPC1 promoter act | SMN2 splice up | Rab9 promoter act | ELG1 genotox
Cc1cc(Nc2nc3ccccc3nc2Cl)n(-c2ccc([N+](=O)[O-])cc2)n1 | 20.6µM* | -1.7% | -6.4% | -73.3% | -5.8% | -11.9%
Cc1nn(CCCC(=O)Nc2cccc(F)c2)c(=O)c2c1sc1ccccc12 | / | 15.1µM* | / | / | / | /
Cc1cc(C(=O)COc2cccc3cccnc23)c(C)n1C | ? | 16.9µM* | ? | ? | 26.5% | 0.6%
CCOCC(=O)Nc1nc2ccc(OCC)cc2s1 | ? | 8.49µM* | 2.51µM* | 11.2µM* | 1.26µM* | 8.2µM*
COc1cccc(NC(=O)Nc2ccccc2SC)c1 | 23.6% | 16.9µM* | 17.0% | 22.3% | 15.2% | 14.8%
CC1(C)CC(=O)C(N=Nc2ccc(Cl)cc2)=C(O)C1 | ? | 4.78µM* | -5.6% | 14.1µM* | 4.6% | ?
Nc1cccn2c(-c3ccc(Cl)cc3)cnc12 | ? | 2.69µM* | ? | 11.2µM* | 3.55µM* | ?
Cc1ccc(NC(=O)CSc2ncccc2C(=O)Oc2cccc([N+](=O)[O-])c2)cc1Cl | ? | ? | 4.47µM* | 11.2µM* | ? | 23.1µM*
CC(C)CN1C(=O)c2ccc(C(=O)Nc3ccccc3C(=O)O)cc2C1=O | ? | 3.01µM* | 2.51µM* | / | 4.47µM* | ?
COc1cc(/C=C2\SC(c3ccccc3)=NC2=O)cc(Cl)c1O | 13.8% | 10.7µM* | -6.7% | -10.7% | -17.3% | 0.1%
COc1ccc2oc(=O)c(-c3nc(-c4cccs4)no3)cc2c1 | / | 1.1% | / | / | / | /
CCc1ccc(-n2nc3ccc(NC(=O)COc4ccc(OC)cc4)cc3n2)cc1 | / | 2.0% | / | ? | / | /
COc1ccc(Nc2nc(C)nc3sc4c(c23)CCC4)cc1O | -6.0% | 5.5% | -11.0% | -2.7% | -7.2% | 1.8%
Nc1nc(N)nc(CCCc2nc(N)nc(N)n2)n1 | / | / | / | -4.0%[9.22 µM] | / | /
CCOC(=O)C(=CNc1cc(C)nn1-c1ccc(C)cc1)C(=O)OCC | 13µM* | 2.9% | -0.3% | ? | -6.3% | -23.4%
CCCn1c(-c2ccc(F)cc2)nc2c(NCCN3CCSCC3)nc(C)nc21 | / | / | / | -7.0% | / | /
Cc1[nH]n(-c2ccccc2)c(=O)c1C=NCc1ccco1 | ? | 9.53µM* | 3.55µM* | 11.2µM* | 1.78µM* | 16.4µM*
CCOc1ccc2ncc(S(=O)(=O)c3ccc(C)cc3)c(N3CCC4(CC3)OCCO4)c2c1 | 18.4µM* | -0.1% | -2.3% | / | -2.4% | -7.6%
Cc1ccc(S(=O)(=O)N2CCOCC2)cc1C(=O)N1CCN(S(=O)(=O)c2cccs2)CC1 | -10.2% | -0.3% | -2.1% | / | -0.8% | 1.3%
Cc1cccc(C(=O)N/N=C/c2ccoc2)c1 | ? | ? | 0.9% | / | 22.9% | 13.1%
O=C(Nc1ccc2c(c1)oc1ccccc12)C1CC1 | ? | 5.36µM* | 3.98µM* | ? | 2.51µM* | ?
COc1cc(/C=N/NC(=O)c2ccc(-c3ccccc3)cc2)cc(OC)c1OC | 16.4µM* | 10.7µM* | 8.5% | 19.0% | 12.6% | -6.9%
O=C(O)c1ccc(-c2nc(-c3ccccc3Cl)cs2)cc1 | ? | 16.9µM* | ? | 17.8µM* | ? | ?
Cc1ccc2cc(/C=N/NC(=O)c3ccc(F)cc3)c(Cl)nc2c1 | 13.4% | -2.0% | -3.1% | -22.4% | 0.3% | ?
CCCOc1cccc(-c2cc(C(=O)N/N=C/c3ccccn3)c3ccccc3n2)c1 | 11.6% | 3.79µM* | -1.5% | / | -13.4% | ?
SMILES | ELG1 repair inh | FLuc modulator | NPC1 promoter act | SMN2 splice up | Rab9 promoter act | ELG1 genotox
CCN(CC)CCCNC(=O)c1ccc2nc(N3CCCCC3)sc2c1 | / | 1.0% | / | 29.3% | / | /
O=C(CC1C[C@H](C(=O)N2CCCCC2)[C@@]2(CCc3ccccc3)c3[nH]c4ccccc4c3CCN2C1=O)NCCCn1ccnc1 (some centres not stated) | -4.4% | / | / | / | / | 1.4%
O=C(c1noc2c1CCCCC2)N1CCN(c2ccc(Cl)cc2)CC1 | / | 4.4% | / | / | / | /
O=c1c(-c2ccc3c(c2)OCCO3)coc2cc(O)cc(O)c12 | ? | 4.78µM* | 1.78µM* | 6.31µM* | ? | 2.51µM*
COc1ccc2[nH]c(=O)c(CN(CC3CCCO3)C(=S)Nc3ccccc3)cc2c1 (configuration not stated) | -2.4% | -0.1% | -4.3% | / | -7.3% | -0.2%
COc1ccc(C(=O)OCC(=O)c2ccc[nH]2)cc1 | ? | 26.9µM* | ? | / | ? | ?
COc1ccccc1NC(=O)COC(=O)c1ccccn1 | 11.2% | 2.2% | -1.8% | / | 3.2% | 1.1%
COc1ccc(Cl)cc1NC(=O)CN1CCC(n2nnc3ccccc32)CC1 | 7.31µM* | 0.9% | -2.7% | -23.6% | -3.7% | 1.2%
CC(C)(C)N/N=C1\CC(c2ccccc2)Oc2ccccc21 (configuration not stated) | 18.0% | -1.1% | 0.8% | / | -3.3% | -2.0%
O=C(COC(=O)COc1ccc(Cl)cc1Cl)NC1CCCCCC1 | 8.5% | -0.4% | 1.9% | / | 1.0% | 0.8%
NC(=O)C1Cc2ccccc2CN1C(=O)c1cc(C2CC2)nn1-c1ccccc1 (configuration not stated) | ? | / | / | / | / | -3.3%
N/C(=N\OC(=O)CCC1CCCC1)c1cccc([N+](=O)[O-])c1 | ? | 9.53µM* | 0.9% | / | 1.1% | 4.1%
Cc1ccc(N2CC(C(=O)NCCS(=O)(=O)N3CCN(c4ccc(F)cc4)CC3)CC2=O)cc1 (configuration not stated) | -4.4% | -1.7% | -2.5% | / | -2.8% | 1.1%
CCOc1ccc(-c2cc(N3C(=O)Nc4ccccc4N3O)n[nH]2)cc1 | 6.7% | 6.75µM* | -2.3% | 4.1% | -2.7% | -3.0%
O=S(=O)(Nc1cccc(-c2ccc(N3CCCC3)nn2)c1)c1ccccc1C(F)(F)F | / | 16.9µM* | / | / | / | /
O=C(Nc1ccc(F)cc1F)NC1CC1 | 3.5% | -0.1% | 0.2% | -0.8% | 1.6% | -1.6%
C=CCC1(CC=C)CCCN1C(=O)C1CCC(=O)N(CCc2ccc(OC)cc2)C1 (configuration not stated) | ? | 10.7µM* | 2.51µM* | / | 2.51µM* | ?
Cc1cc(NC(=O)C(C)Oc2ccc(Cl)cc2Cl)no1 (configuration not stated) | ? | 23.9µM* | 5.2% | / | -2.5% | 9.7%
COc1cccc(COC(=O)C2CC(=O)N(Cc3ccco3)C2)c1OC (configuration not stated) | ? | 3.2% | -0.7% | / | 10.1% | -4.6%

Compound activity: PubChem, National Center for Advancing Translational Sciences (NCATS)
